Reference: the supplement of paper PMC11732987, “Enantioselective OTUD7B fragment discovery through chemoproteomics screening and high-throughput optimisation” (Communications Chemistry, 2025)

What was measured:
Assay in all cases: log2 ratio of Biotin-Ahx-Ub-VS probe labelling (fragment/DMSO); higher = less target engagement (more negative = stronger competition), active = hit call of the paper (q ≤ 0.05, log2 ratio ≤ -1)
Conditions in all cases: compound concentration: 200 uM; treatment time: 3 h
USP34 = USP34 (UniProt Q70CQ2)
USP34, sequence (Q70CQ2 whole entry, the tested form may be a part): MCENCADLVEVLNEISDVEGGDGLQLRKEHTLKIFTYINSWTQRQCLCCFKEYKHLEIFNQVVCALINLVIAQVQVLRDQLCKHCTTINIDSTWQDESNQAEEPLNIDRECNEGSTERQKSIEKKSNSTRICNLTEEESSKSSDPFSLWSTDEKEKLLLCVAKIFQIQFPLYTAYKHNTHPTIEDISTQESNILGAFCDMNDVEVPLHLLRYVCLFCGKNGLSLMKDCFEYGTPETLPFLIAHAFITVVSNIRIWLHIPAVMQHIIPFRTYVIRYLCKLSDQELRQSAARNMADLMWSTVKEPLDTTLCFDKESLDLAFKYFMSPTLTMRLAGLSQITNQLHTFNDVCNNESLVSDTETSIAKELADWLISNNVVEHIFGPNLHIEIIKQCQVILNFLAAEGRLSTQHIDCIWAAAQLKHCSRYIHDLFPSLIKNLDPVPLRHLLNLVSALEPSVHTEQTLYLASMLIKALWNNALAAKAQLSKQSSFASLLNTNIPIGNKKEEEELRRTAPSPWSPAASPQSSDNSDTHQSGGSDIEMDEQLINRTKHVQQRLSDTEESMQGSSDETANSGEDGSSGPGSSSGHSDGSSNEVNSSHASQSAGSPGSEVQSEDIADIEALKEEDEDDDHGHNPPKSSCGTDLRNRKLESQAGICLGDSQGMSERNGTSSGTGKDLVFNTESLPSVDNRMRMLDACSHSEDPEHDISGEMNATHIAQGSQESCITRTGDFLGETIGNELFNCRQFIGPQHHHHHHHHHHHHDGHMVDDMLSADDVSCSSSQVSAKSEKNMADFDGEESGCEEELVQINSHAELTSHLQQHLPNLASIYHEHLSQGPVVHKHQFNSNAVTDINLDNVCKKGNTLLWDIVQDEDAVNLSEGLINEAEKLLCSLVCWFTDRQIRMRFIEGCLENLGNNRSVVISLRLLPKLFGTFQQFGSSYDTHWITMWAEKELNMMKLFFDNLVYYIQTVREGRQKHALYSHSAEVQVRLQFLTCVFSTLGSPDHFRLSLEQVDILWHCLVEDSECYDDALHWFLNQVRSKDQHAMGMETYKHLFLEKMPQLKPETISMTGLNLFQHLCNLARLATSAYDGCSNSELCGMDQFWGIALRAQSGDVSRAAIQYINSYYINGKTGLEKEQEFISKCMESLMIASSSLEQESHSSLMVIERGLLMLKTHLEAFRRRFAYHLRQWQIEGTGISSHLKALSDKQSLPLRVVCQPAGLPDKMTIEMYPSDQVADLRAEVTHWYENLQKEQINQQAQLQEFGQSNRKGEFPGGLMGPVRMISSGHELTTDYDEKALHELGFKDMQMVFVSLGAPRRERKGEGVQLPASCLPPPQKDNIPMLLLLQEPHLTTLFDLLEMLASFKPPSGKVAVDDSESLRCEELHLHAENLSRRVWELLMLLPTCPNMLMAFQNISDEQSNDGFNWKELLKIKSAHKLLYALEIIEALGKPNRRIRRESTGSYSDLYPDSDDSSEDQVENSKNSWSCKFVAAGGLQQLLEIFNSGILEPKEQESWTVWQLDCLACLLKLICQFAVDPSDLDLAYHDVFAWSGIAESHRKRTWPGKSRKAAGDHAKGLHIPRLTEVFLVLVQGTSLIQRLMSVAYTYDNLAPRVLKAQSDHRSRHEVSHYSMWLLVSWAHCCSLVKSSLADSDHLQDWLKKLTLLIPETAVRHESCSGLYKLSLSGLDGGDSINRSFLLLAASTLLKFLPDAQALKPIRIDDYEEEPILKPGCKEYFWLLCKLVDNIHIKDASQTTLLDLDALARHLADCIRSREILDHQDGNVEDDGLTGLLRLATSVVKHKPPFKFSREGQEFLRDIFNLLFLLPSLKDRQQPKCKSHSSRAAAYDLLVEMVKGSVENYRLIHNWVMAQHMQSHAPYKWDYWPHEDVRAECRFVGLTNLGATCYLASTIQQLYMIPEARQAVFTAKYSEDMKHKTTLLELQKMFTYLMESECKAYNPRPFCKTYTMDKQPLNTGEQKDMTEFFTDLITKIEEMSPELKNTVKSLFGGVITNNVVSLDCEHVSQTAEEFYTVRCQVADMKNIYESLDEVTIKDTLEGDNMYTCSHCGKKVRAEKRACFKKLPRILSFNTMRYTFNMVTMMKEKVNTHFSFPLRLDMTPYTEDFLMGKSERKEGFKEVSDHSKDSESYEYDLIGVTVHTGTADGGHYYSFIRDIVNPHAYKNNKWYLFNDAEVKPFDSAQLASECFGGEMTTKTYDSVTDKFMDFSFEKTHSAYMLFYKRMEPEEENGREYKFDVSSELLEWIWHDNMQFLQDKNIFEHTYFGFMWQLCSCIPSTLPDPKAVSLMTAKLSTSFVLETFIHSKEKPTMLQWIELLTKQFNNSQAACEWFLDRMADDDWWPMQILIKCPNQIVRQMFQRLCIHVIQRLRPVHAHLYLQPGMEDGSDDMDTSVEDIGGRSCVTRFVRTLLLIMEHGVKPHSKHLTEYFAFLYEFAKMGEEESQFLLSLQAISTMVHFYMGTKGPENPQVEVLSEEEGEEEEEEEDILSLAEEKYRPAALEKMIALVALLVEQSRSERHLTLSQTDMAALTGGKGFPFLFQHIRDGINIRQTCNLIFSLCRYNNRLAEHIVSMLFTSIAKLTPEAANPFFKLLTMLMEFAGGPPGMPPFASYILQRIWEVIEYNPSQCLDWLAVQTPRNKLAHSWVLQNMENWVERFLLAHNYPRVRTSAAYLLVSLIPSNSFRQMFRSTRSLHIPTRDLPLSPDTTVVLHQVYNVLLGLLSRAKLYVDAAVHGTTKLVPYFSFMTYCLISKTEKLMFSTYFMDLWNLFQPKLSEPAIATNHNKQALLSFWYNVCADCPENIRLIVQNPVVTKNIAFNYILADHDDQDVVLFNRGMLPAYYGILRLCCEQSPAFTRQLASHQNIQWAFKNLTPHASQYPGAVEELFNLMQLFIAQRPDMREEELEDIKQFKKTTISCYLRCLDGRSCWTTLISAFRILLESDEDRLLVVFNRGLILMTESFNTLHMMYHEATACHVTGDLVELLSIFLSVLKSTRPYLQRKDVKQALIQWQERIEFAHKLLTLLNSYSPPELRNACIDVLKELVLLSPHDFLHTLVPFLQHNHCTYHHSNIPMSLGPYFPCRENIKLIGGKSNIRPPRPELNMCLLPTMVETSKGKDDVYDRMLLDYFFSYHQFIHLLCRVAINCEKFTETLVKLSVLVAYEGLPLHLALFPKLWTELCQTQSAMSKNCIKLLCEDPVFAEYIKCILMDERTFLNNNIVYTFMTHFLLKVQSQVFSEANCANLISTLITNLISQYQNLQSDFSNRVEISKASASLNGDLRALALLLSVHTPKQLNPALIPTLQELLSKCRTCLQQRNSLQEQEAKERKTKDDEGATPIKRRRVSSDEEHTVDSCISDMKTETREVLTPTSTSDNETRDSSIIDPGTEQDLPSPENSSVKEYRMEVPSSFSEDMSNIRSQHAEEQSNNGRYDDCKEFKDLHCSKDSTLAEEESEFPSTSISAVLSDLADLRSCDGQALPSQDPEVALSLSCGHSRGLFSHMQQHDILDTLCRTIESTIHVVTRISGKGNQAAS
In short: (§1)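 Labelled DUBs were enriched with NeutrAvidin, digested with LysC and trypsin, and run by diaPASEF LC-MS/MS. The labelling used Biotin-Ahx-Ub-VS at 0.5 µM final for 1 h on HEK293T lysate (495 µg per sample) previously treated in triplicate with fragment at 200 µM or vehicle for 3 h. Values are average log2 fragment/vehicle ratios by unpaired t-test on global-median-normalised Spectronaut quantities of proteins with ≥2 unique peptides.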

USP36 = target: T1, USP36 (UniProt Q9P275)
T1 sequence (whole entry): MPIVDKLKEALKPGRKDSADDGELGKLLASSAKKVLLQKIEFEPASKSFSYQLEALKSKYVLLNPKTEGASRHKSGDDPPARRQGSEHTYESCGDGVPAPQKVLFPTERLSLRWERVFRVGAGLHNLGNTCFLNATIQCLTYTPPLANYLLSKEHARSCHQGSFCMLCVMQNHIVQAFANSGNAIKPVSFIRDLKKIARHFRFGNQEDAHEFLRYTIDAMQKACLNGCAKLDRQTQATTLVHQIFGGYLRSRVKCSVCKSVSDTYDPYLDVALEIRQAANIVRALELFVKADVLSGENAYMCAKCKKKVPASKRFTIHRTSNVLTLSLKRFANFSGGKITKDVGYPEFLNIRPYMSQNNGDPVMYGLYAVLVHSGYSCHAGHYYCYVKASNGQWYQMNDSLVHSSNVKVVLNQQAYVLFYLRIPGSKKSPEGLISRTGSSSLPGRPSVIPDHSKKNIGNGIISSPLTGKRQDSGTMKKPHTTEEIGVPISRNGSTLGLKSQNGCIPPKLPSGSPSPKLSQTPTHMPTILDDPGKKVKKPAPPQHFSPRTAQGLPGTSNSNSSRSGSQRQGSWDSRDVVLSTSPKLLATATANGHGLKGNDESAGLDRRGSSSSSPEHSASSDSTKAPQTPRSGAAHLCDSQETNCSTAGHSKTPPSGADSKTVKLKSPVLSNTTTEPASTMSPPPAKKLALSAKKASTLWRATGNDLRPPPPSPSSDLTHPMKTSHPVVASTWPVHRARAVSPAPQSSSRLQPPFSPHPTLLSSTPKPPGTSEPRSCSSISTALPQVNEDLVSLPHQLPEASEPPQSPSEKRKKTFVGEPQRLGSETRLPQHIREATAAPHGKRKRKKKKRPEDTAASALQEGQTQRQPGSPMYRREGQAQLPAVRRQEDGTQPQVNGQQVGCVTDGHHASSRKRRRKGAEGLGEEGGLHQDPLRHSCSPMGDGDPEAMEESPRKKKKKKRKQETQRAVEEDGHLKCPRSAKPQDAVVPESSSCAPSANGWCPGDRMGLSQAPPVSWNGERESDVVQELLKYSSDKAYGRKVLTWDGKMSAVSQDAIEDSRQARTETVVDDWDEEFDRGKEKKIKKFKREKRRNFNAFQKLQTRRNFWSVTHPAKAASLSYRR
In short: as §1

USP38 = target: T2, USP38 (UniProt Q8NB14)
T2 sequence (whole entry): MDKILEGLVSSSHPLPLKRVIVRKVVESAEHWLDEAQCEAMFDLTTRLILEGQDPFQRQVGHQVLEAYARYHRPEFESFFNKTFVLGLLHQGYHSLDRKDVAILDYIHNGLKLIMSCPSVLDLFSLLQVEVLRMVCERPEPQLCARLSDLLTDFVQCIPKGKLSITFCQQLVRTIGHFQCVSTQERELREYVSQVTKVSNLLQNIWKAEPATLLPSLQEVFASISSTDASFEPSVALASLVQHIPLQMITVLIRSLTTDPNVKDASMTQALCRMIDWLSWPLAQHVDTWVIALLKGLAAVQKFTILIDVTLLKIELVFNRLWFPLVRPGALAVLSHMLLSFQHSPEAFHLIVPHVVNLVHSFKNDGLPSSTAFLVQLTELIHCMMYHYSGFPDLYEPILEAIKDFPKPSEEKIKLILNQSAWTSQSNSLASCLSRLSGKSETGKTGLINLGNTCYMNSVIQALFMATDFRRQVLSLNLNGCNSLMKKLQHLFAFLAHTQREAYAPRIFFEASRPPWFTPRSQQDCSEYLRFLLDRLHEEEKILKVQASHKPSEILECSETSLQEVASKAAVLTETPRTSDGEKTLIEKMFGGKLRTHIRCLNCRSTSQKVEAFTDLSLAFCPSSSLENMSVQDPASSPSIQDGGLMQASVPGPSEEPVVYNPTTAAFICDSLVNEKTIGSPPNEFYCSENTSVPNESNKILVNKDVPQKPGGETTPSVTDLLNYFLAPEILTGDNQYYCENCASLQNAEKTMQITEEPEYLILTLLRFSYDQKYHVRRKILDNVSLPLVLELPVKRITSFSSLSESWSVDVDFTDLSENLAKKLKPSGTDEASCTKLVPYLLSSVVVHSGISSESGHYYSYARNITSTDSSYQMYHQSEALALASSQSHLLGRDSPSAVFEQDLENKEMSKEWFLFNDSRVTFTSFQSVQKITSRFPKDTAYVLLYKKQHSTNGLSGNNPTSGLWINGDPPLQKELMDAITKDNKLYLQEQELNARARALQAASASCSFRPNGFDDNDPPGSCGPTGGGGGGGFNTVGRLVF
In short: as §1

USP39 = target: T3, USP39 (UniProt Q53GS9)
T3 sequence (whole entry): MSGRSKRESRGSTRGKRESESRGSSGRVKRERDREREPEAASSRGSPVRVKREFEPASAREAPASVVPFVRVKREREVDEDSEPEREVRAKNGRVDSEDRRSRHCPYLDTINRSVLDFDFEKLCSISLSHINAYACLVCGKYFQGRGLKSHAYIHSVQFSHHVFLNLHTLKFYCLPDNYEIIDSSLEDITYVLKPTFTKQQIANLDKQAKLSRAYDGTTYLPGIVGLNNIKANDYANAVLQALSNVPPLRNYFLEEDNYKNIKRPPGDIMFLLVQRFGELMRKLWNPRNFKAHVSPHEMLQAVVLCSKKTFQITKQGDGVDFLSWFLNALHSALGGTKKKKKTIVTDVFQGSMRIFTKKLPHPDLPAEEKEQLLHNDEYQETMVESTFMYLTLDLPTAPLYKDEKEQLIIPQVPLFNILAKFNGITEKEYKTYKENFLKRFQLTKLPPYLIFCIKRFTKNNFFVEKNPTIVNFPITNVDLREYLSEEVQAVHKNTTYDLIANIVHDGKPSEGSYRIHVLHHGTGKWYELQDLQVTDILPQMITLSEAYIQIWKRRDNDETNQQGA
In short: as §1

USP4 = target: T4, USP4 (UniProt Q13107)
T4 sequence (whole entry): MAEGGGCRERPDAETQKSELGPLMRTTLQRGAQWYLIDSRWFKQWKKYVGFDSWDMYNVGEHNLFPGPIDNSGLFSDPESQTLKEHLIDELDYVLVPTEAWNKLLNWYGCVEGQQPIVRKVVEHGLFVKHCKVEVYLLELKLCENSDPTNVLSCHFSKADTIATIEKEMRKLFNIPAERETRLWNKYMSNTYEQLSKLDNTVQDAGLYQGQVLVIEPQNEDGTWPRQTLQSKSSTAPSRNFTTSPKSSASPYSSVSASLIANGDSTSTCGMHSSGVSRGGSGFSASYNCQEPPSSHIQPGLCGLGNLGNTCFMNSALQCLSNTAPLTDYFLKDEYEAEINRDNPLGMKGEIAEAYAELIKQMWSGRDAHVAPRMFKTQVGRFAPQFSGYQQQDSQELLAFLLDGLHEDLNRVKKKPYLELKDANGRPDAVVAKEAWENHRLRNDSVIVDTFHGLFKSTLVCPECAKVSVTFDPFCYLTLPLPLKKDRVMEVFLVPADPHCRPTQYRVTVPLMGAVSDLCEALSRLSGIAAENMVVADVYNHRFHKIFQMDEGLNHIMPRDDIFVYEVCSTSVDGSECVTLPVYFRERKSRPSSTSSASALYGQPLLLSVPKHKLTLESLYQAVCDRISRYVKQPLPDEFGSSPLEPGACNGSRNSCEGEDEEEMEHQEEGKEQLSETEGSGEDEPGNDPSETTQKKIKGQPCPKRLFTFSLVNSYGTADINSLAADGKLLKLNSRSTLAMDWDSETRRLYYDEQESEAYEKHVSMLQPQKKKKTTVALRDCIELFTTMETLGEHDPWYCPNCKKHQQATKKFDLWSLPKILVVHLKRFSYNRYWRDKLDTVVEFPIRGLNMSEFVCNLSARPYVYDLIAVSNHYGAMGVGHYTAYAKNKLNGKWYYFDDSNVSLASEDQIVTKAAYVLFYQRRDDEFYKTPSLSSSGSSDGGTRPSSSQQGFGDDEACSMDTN
In short: as §1

Measured: log2 ratio of Biotin-Ahx-Ub-VS probe labelling

Cc1cccn2cc(CCNC(=O)CCl)nc12.Cl
inactive: USP34 -0.083 | USP36 -0.0485 | USP38 -0.247 | USP39 -0.319 | USP4 -0.12
